Results from PubChem BioAssay.
The source made the active and inactive calls. Unless noted, no rule for the calls is given here.

Legend:
[1] = resazurin metabolic signal in HepG2 cells – cell-based, resazurin fluorescence, 24 h, PK04 Diversity Set, profiling panel (AID 1172); conditions: HepG2 viability, higher = more signal; also: test concentration not given here
[2] = budding yeast growth changes without added modifier – OD600, strain BY4716, 24 h, basal condition, primary screen (AID 1173); conditions: S. cerevisiae BY4716 growth, OD600, 24 h; higher = more signal, called active from +8 up or from −8 down
[3] = viability profiling in MM1S myeloma cells – cell-based, resazurin fluorescence, basal, 24 h, PK04 Diversity Set, profiling panel (AID 1174); conditions: higher = more signal, called active from +8 up or from −8 down;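 also: MM1S multiple myeloma cell line; test concentration not given here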
[4] = target: Dihydroorotate dehydrogenase (quinone), mitochondrial (Plasmodium falciparum (isolate 3D7)) (UniProt Q08210); assay: inhibition of P. falciparum DHODH – biochemical, C-terminal His tag, absorbance 600 nm, primary screen (AID 1175); conditions: PfDHODH enzyme, DCIP absorbance 600 nm; higher = more signal, called active from +8 up or from −8 down;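 also: recombinant parasite enzyme with a five histidine tag at its C terminus; test concentration not given here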
Sequence of Dihydroorotate dehydrogenase (quinone), mitochondrial (Plasmodium falciparum (isolate 3D7)) (Q08210 whole entry, looked up): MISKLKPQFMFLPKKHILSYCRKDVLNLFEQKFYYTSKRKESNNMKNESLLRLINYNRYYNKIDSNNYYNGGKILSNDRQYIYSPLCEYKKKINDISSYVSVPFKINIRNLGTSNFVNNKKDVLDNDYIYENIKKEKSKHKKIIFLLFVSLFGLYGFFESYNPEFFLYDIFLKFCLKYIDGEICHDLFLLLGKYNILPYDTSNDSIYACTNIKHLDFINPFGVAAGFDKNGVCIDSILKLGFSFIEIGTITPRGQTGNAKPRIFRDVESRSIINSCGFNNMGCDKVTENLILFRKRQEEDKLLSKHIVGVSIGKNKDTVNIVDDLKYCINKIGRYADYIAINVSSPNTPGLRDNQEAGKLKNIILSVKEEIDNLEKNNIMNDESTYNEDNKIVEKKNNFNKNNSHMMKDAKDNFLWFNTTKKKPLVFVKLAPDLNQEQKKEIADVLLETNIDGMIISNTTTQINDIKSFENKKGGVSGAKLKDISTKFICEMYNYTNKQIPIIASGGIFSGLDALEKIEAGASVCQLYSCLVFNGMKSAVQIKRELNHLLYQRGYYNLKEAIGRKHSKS

[5] = inhibition of PAO1 biofilm formation – strain PAO1, LB-PBS medium, absorbance 600 nm, primary screen (AID 1176); also: test concentration not given here; conditions: P. aeruginosa PAO1 growth/biofilm, A600, 12 h; higher = more signal
[6] = growth modulation of vineyard yeast isolate – strain RM11-1a, OD600, basal, 24 h, primary screen (AID 1177);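 also: cultures grown under basal conditions with no added stressor; test concentration not given here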; conditions: S. cerevisiae RM11-1a growth, OD600, 24 h; higher = more signal, called active from +8 up or from −8 down
[7] = growth of efflux-deficient E. coli DRC39 – strain DRC39, OD650, 24 h, E. coli filamentation inducers, primary screen (AID 1178);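 also: growth measured as culture turbidity by optical density at 650 nm; test concentration not given here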; conditions: E. coli DRC39 acrAB, higher = more signal, called active from +8 up or from −8 down
[8] = growth of efflux-deficient E. coli DRC39 – strain DRC39, OD650, 48 h, E. coli filamentation inducers, primary screen (AID 1179);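 also: screen aims at cell division blockers that make cells filament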; conditions: E. coli DRC39 delta-acrAB growth, higher = more signal, called active from +8 up or from −8 down
[9] = viability profiling in RPMI8226 myeloma cells – cell-based, resazurin fluorescence, basal, 24 h, PK04 Diversity Set, profiling panel (AID 1180); conditions: higher = more signal;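 also: RPMI8826 multiple myeloma cell line at 5000 cells per well; test concentration not given here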
[10] = target: E3 ubiquitin-protein ligase XIAP (Homo sapiens) (UniProt P98170); assay: small molecules binding XIAP protein – biophysical, small-molecule microarray, fluorescence 635 nm, primary screen (AID 1181); conditions: higher = more signal;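 also: score merges 667 nm emission and signal to noise over triplicate slides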
Sequence of E3 ubiquitin-protein ligase XIAP (Homo sapiens) (P98170 whole entry, looked up): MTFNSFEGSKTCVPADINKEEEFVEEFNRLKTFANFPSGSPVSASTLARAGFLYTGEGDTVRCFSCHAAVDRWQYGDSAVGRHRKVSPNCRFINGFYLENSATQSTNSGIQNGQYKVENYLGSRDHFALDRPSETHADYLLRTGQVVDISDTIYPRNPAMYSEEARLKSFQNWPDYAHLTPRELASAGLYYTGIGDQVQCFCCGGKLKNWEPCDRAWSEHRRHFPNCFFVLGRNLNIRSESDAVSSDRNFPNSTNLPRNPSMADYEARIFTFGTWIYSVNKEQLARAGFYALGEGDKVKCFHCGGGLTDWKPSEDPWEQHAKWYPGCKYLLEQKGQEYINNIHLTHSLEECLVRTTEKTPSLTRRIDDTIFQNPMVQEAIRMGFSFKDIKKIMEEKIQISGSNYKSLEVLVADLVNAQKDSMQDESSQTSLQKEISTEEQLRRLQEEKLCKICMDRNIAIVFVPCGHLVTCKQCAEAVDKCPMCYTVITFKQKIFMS

SMILES | z-score [1] | z-score [2] | z-score [3] | composite z-score [4] | z-score [5] | z-score [6] | z-score [7] | z-score [8] | z-score [9] | composite z-score [10]
CN1C(=O)C2C=CC(C(O)C3CC=CCC3)N(NC(=O)OC(C)(C)C)C2C1=O (stereo not given) | -1.53 | -0.0428 (inactive) | -0.784 (inactive) | 0.123 (inactive) | 0.503 (inactive) | -0.0874 (inactive) | -0.791 (inactive) | -0.688 (inactive) | -1 | 0.579
COCCOC(=O)N1C(=O)[C@@]2(c3cc(C#CCCO)ccc31)[C@H](c1ccc(OCCO)cc1)N1[C@H](c3ccccc3)[C@H](c3ccccc3)OC(=O)[C@H]1[C@@H]2C(=O)N1CCN(c2ncccn2)CC1 | 0.235 | 1.37 (inactive) | 0.327 (inactive) | -0.547 (inactive) | 1.27 (inactive) | 1.24 (inactive) | -0.448 (inactive) | -0.327 (inactive) | 0.52 | -0.212
CCCCc1cn(C[C@H](Cc2ccccc2)NC(=O)N[C@H](CO)CCc2oc(C(C)=O)c(C(=O)OC)c2C(=O)OC)nn1 | -0.013 | -2.38 (inactive) | 0.465 (inactive) | -2.83 (inactive) | -0.44 (inactive) | -0.728 (inactive) | 0.916 (inactive) | 0.646 (inactive) | -0.185 | 0.276
CC(C)C(CO)N1C(=O)[C@@H]2[C@H]3C(=O)OCC=C[C@H]3OC23C=CCN(C(C)C)C(=O)[C@@H]13 (stereo not given in full) | 1.18 | 0.55 (inactive) | 0.713 (inactive) | 0.0658 (inactive) | -0.565 (inactive) | 0.73 (inactive) | 0.074 (inactive) | -0.137 (inactive) | 0.634 | -0.0719
CC(C)[C@@H](CO)NC(=O)[C@H]1[C@@H](c2ccccc2)N(c2ccccc2)O[C@@H]1C | 0.872 | -2.53 (inactive) | 0.751 (inactive) | -0.857 (inactive) | 0.0573 (inactive) | 1.2 (inactive) | -0.323 (inactive) | 0.506 (inactive) | 0.566 | -0.0999
CCOC(=O)C1=CCC(c2ccc(C)cc2)N(S(=O)(=O)c2ccc(C)cc2)C1 (stereo not given) | 0.28 | 1.94 (inactive) | -0.714 (inactive) | -0.526 (inactive) | 0.173 (inactive) | 1.03 (inactive) | -0.764 (inactive) | -0.56 (inactive) | -1.63 | 0.128
CS(=O)(=O)CCOC(=O)C1=CC(CCCO)=CC(c2ccc(CN3CCCC3)cc2)N(Cc2cc3c(cc2Br)OCO3)C=C1C(=O)OCCS(C)(=O)=O (stereo not given) | 0.0305 | -3.3 (inactive) | 0.56 (inactive) | -4.55 (inactive) | -0.66 (inactive) | 0.526 (inactive) | 0.549 (inactive) | 0.325 (inactive) | 1.31 | -0.0773
COC(=O)[C@@]1(Cc2ccc(F)cc2)[C@H]2c3cc(C(=O)N(C)C)n(Cc4nc5ccccc5[nH]4)c3C[C@H]2CN1C(=O)c1ccccc1 | 0.455 | 0.681 (inactive) | -0.534 (inactive) | 0.0187 (inactive) | 0.315 (inactive) | 0.22 (inactive) | -0.0051 (inactive) | 0.12 (inactive) | -0.187 | 0.338
Cc1ccc(C(C)CC(O)C2C=CC3C(=O)N(c4ccccc4)C(=O)C3N2Nc2ccc([N+](=O)[O-])cc2)o1 (stereo not given) | 0.836 | 0.124 (inactive) | -0.171 (inactive) | -0.071 (inactive) | 1.14 (inactive) | 0.315 (inactive) | -0.975 (inactive) | 0.178 (inactive) | 0.263 | 0.152
O=C(NCc1ccccc1)[C@@]1(CCS(=O)(=O)c2ccccc2)N=C(c2ccc(OCCCO)cc2)O[C@H]1c1ccccc1 | 1.36 | 1.01 (inactive) | -0.705 (inactive) | 1.05 (inactive) | -0.0304 (inactive) | 1.46 (inactive) | 0.714 (inactive) | 1.62 (inactive) | 0.448 | 0.202
C=CCOC(=O)[C@H]1[C@@H]2C(=O)O[C@@H](c3ccccc3)[C@@H](c3ccccc3)N2[C@@H](c2ccc(OCCOC(=O)[C@H]3C[C@H]4C(=O)N[C@@H](CC(C)C)C(=O)N4[C@H]3c3ccc(O)cc3)cc2)[C@]12C(=O)Nc1ccc(I)cc12 | -0.598 | -0.838 (inactive) | -0.491 (inactive) | -1.72 (inactive) | 0.379 (inactive) | 0.919 (inactive) | -0.267 (inactive) | 0.276 (inactive) | -0.385 | 0.109
O=C1OCCC=C[C@H]2OC34C=CCN(CCN5CCOCC5)C(=O)[C@H]3N(CCCCCCO)C(=O)[C@@H]4C12 (stereo not given in full) | 0.24 | 0.039 (inactive) | -0.0328 (inactive) | 0.369 (inactive) | -0.373 (inactive) | 0.626 (inactive) | 1.14 (inactive) | 1.43 (inactive) | 0.22 | 0.464
[N-]=[N+]=Nc1ccccc1C[C@]1(C(N)=O)N=C(c2ccc(OCCCO)cc2)O[C@H]1c1ccccc1 | 0.329 | -0.936 (inactive) | -1.02 (inactive) | 0.667 (inactive) | 1.16 (inactive) | 1.33 (inactive) | 0.0314 (inactive) | -0.665 (inactive) | -1.03 | -0.108
COC(=O)[C@@]1(Cc2ccc(F)cc2)[C@H]2c3cc(C(=O)N4CCCC4)n(Cc4cc(C)n(C)n4)c3C[C@H]2CN1C(=O)c1ccccc1 | -0.945 | 0.603 (inactive) | -0.642 (inactive) | -0.468 (inactive) | 0.964 (inactive) | 0.279 (inactive) | -0.375 (inactive) | -0.459 (inactive) | -1.51 | 0.17
COCCOC(=O)N1C(=O)[C@@]2(c3cc(C#CCCO)ccc31)[C@H](C(=O)N1CCc3cc(OC)c(OC)cc3C1)[C@H]1C(=O)O[C@H](c3ccccc3)[C@H](c3ccccc3)N1[C@@H]2c1ccc(O)cc1 | 0.0444 | -0.253 (inactive) | -0.419 (inactive) | -0.268 (inactive) | 0.875 (inactive) | 2.12 (inactive) | 0.316 (inactive) | 0.884 (inactive) | -0.368 | -0.0812
COc1cc(OC)c(C(O)C2C=CC3C(=O)NC(=O)C3N2Nc2ccc(Cl)cc2Cl)cc1Br (stereo not given) | -3.99 | -14.7 (active) | -2.48 (inactive) | -0.0023 (inactive) | 0.338 (inactive) | 0.695 (inactive) | -0.0795 (inactive) | -1.06 (inactive) | -2.27 | 0.367
NCCCCCNC(=O)[C@@H]1C[C@@H]2C(=O)N[C@@H](Cc3ccccc3)C(=O)N2[C@@H]1c1cccc(OCCO)c1 | -0.837 | 1.04 (inactive) | -0.104 (inactive) | 0.251 (inactive) | 0.174 (inactive) | 0.606 (inactive) | -0.297 (inactive) | -0.457 (inactive) | -0.603 | 0.416
C=CCOC(=O)[C@@H]1[C@H]2C(=O)O[C@H](c3ccccc3)[C@H](c3ccccc3)N2[C@H](c2ccc(OCCOC(=O)[C@@H]3C[C@@H]4C(=O)N[C@@H](CCCC[N+](C)(C)C)C(=O)N4[C@@H]3c3cccc(OCCO)c3)cc2)[C@@]12C(=O)Nc1ccc(I)cc12 | 1.34 | -1.21 (inactive) | -0.669 (inactive) | -5.39 (inactive) | 1.18 (inactive) | 1.98 (inactive) | -0.62 (inactive) | -0.659 (inactive) | -0.847 | -0.126
[N-]=[N+]=NCc1ccccc1[C@@H]1OC(c2ccc(OCCCO)cc2)=N[C@]1(Cc1ccccc1N=[N+]=[N-])C(=O)N1CCOCC1 | -0.54 | -0.532 (inactive) | -1.21 (inactive) | -0.52 (inactive) | 0.727 (inactive) | 0.602 (inactive) | -0.38 (inactive) | -0.265 (inactive) | -1.64 | 0.358
C=CCNC(=O)[C@@H]1[C@H]2C(=O)O[C@H](c3ccccc3)[C@H](c3ccccc3)N2[C@H](c2ccc(OCCO)cc2)[C@@]12C(=O)Nc1ccc(C#Cc3ccc(OC)cc3)cc12 | -0.662 | 1.84 (inactive) | -0.718 (inactive) | -4.91 (inactive) | 1.81 (inactive) | 2.6 (inactive) | -1.48 (inactive) | -1.2 (inactive) | -1.25 | 0.0181
Cc1ccc(C(C)CC(O)C2C=CC3C(=O)N(C)C(=O)C3N2NC(=O)OC(C)(C)C)o1 (stereo not given) | -0.427 | -0.626 (inactive) | -0.076 (inactive) | -0.166 (inactive) | 0.434 (inactive) | 0.66 (inactive) | -0.107 (inactive) | -0.354 (inactive) | 0.0437 | 0.12
O=C1c2ccccc2[C@@]2(Cc3ccccc3N(CC(F)(F)F)C2=O)[C@H](c2ccc(CO)cc2)N1Cc1ccccc1Cl | 0.0685 | 0.386 (inactive) | 0.192 (inactive) | -22.2 (active) | 0.848 (inactive) | -0.399 (inactive) | 0.424 (inactive) | -0.411 (inactive) | 0.638 | 0.176
CCOC(=O)[C@H]1C/C=C/C[C@H](C(=O)OCC)C(=O)O[C@H]2[C@@H](OC)O[C@H](CO)[C@@H](OC(=O)Nc3cccc(F)c3)[C@@H]2OC1=O | -5.49 | -0.218 (inactive) | -9.05 (active) | -0.0103 (inactive) | 1.74 (inactive) | 1.84 (inactive) | 0.675 (inactive) | 1.23 (inactive) | -7.34 | 0.125
O=C(NCc1ccc(F)cc1)[C@H]1C[C@H]2C(=O)N[C@@H](Cc3ccccc3)C(=O)N2[C@H]1c1ccc(O)cc1 | -0.354 | 1.41 (inactive) | 0.396 (inactive) | -0.0513 (inactive) | -0.0185 (inactive) | 1.23 (inactive) | 0.222 (inactive) | -0.324 (inactive) | 0.512 | -0.224
